IL1B secr inh: blocks inflammasome-driven IL-1 beta release; THP-1 LPS/ATP IL-1B secretion, AlphaLISA, 16 h; stronger effect = lower value; activity change, % at 57.5 µM; actives 4.7% (n = 360,000); in the data active means activity change below about -50%; inconclusive means mostly about -30% to -49%
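Secreted IL-1B measured by AlphaLISA bead assay after 16 h compound exposure of THP-1 cells; compounds (final up to 57.5 uM) added 1 h before LPS (250 ng/mL) and ATP (1.25 mM) stimulation; lower signal means less secretion.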
TDP1 cell noCPT: qHTS for Inhibitors of human tyrosyl-DNA phosphodiesterase 1 (TDP1): qHTS in cells in absence of CPT; DT40 Tdp1-/- hTDP1 cells, no CPT, ATP luminescence, 48 h; actives 15% (n = 420,000); Potency, µM (top dose mostly 46.2 µM), most hits filed as inhibitors; further: nearly all actives have a fitted effect of over 55% in size
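Camptothecin absent (DMSO only). Human TDP1-complemented DT40 knockout cells, 400 cells/well, 37 °C for minimum 48 hr; ATP measured via CellTiter-Glo, 30 min dark incubation, luminescence.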
HepG2 viability: counter-screen for TGF-b inhibitors: cytotoxicity in HepG2 cells; HepG2 CAGA-GFP viability, ATP luminescence, 18 h; Potency, µM (highest dose often 46.1 µM), hits mostly cytotoxic; actives 0.76% (n = 410,000); AID 588856
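HepG2 CAGA-GFP cells (1000/well, DMEM with 1% FBS) received compound, then TGF-beta at 500 pg/mL final, and were incubated 18 hours at 37 degrees C. Viability was read by CellTiter-Glo luminescence. Media-only wells were set as complete cell-killing and DMSO as no toxicity.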
TGFb inhibitor: blocks TGF-b signaling. HepG2 CAGA-GFP TGF-b/SMAD3 reporter, GFP fluorescence, 18 h; TGF-beta stimulated, 500 pg/mL final. Potency, µM (highest dose often 46.1 µM), hits mostly inhibitors. actives 1.2% (n = 410,000). AID 588855; further: nearly all actives have a fitted effect of over 65% in size
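Smad-responsive CAGA-GFP expression was quantified in HEPG2 cells exposed to compounds and 500 pg/mL final TGF-beta for 18 h at 37 degrees C; unstimulated wells defined full inhibition.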
DT40 TDP1 CPT: DT40-hTDP1 cell growth loss with CPT; actives 12% (n = 420,000); Potency, µM (top dose mostly 46.2 µM), most hits filed as inhibitors; AID 686979; chicken DT40 Tdp1-/-;hTDP1 cells + 20 nM CPT, ATP luminescence, 48 h; further: nearly all actives have a fitted effect of over 55% in size
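Cell growth measured by CellTiter-Glo luminescence after a minimum 48 h, 37 C compound exposure with 20 nM CPT in Tdp1-knockout DT40 cells stably expressing hTDP1, seeded 400/well; qHTS titration format.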
S-ASM inh: human S-ASM enzyme inhibition | actives 0.006% (n = 340,000) | Potency, µM (titrated, usually from 57.5 µM), hits mostly inhibitors | placental ASM, HMU-PC fluorogenic substrate, 60 min
Target sequence (P17405 47-631 limits assumed): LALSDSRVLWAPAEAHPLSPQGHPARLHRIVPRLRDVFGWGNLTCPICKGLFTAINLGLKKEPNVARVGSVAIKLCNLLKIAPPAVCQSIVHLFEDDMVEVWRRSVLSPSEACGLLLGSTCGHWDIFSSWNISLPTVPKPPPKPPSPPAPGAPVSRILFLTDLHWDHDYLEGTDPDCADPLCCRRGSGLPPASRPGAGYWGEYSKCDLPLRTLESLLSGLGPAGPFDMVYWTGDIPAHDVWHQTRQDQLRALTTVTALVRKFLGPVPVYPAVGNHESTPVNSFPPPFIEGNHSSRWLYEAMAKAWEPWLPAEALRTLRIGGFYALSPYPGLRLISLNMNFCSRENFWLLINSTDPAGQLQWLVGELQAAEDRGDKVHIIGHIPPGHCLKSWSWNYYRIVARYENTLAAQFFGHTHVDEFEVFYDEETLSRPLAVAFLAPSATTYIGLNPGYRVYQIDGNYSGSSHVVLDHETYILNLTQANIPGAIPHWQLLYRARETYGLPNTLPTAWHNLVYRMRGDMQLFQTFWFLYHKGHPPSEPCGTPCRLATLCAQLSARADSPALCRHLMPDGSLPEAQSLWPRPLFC
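Steps: dispense placental human ASM, pin compound, wait 10 min at room temperature, add HMU-PC0 substrate at 9 uM final, incubate 60 min at 37 °C, add stop solution raising pH to 10, read fluorescence.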
Numbers stand for hits; - = inactive; ? = inconclusive; . = no result given. Hits are enriched below; roughly 19% of the tested compounds scored in any of these assays. Unless noted, the call rests on the fitted dose curve; in most records, active means well fitted curve in the direction sought with a large enough effect; inconclusive means small, poorly fitted or top-dose-only effect, or another doubt; inactive means no such curve, though single readings can be large; an effect the other way counts as inactive or inconclusive.

SMILES | IL1B secr inh | TDP1 cell noCPT | HepG2 viability | TGFb inhibitor | DT40 TDP1 CPT | S-ASM inh
O=C(NCCO)c1ccc2c3n(nc2c1)-c1ccc(Cl)cc1CO3 | - | ? | - | - | ? | -
CC(=O)OCOC(=O)CN(CC(=O)OCOC(C)=O)c1ccccc1OCCOc1ccccc1N(CC(=O)OCOC(C)=O)CC(=O)OCOC(C)=O | . | 1.6µM | . | . | 1.4µM | .
Cc1cc(OC(C)C(=O)Nc2cccnc2)ccc1Cl (stereo unspecified) | - | ? | - | - | ? | -
Cc1cc(C)cc(NC(=O)CSc2nc(-c3ccccc3)c3cc(F)ccc3n2)c1 | . | 18.4µM | - | - | 18.4µM | .
COc1ccc(N2CCN(Cc3nc4c(c(=O)n(C)c(=O)n4C)n3Cc3ccccc3C)CC2)cc1 | - | 16µM | - | - | 18µM | -
CC(=O)c1cc(F)c(N2CCN(C(=O)Cc3ccccc3)CC2)cc1C | - | 14.6µM | - | - | 14.6µM | -
CCOC(=O)N1CCN(CCCc2ccccc2)CC1 | - | - | - | - | - | -
Cc1nn(CCCC(=O)NCc2ccccc2Br)c(=O)c2c1sc1ccccc12 | . | - | - | - | - | .
N#Cc1nc(-c2ccc(COc3ccccc3)o2)oc1N1CCCCC1 | . | 23.1µM | - | - | ? | .
CCOc1ccc(N(CC(=O)N/N=C/c2ccccn2)S(=O)(=O)c2ccc(Cl)cc2)cc1 | - | 21µM | - | - | ? | -
Cc1ccccc1CN1C(=O)C(O)(CC(=O)c2ccccc2)c2cc(Cl)ccc21 (stereo unspecified) | . | ? | 20µM | ? | - | .
CCNC(=S)N(CCc1c(C)[nH]c2ccc(Cl)cc12)Cc1cccnc1 | -87 | ? | - | - | ? | -
O=C(CCN1C(=O)c2ccccc2C1=O)N1CCCCCC1 | - | - | - | - | - | -
CCC1=Nc2cc(C(=O)NCC3CCCO3)ccc2Sc2ccc(Cl)cc21 (stereo unspecified) | - | 4.1µM | - | ? | 3.7µM | -
O=C(Nc1cccc(O)c1)c1c(O)c2ccccc2[nH]c1=O | - | ? | - | ? | 18µM | -
Cc1ccc(NC(=S)NNC(=O)c2ccccc2O)c(C)c1 | - | 13µM | - | ? | 23µM | -
COc1ccc(S(=O)(=O)N(CC(=O)NCc2ccccn2)c2ccc(Cl)cc2)cc1 | -54 | ? | - | ? | ? | -
COC(=O)c1c(NC(=O)C2COc3ccccc3O2)sc2c1CCN(C(C)=O)C2 (stereo unspecified) | - | ? | - | - | 12µM | -
COc1ccc(-c2nc3ccccc3o2)cc1NC(=O)COc1ccc(C(C)(C)C)cc1 | . | 16.4µM | - | - | ? | .
COC1CC(=O)C2OC(c3ccccc3)OCC2O1 (stereo unspecified) | - | - | - | - | - | .
COc1ccc(OC)c(C(c2nnnn2CCc2ccccc2)N2CCN(c3ccccc3)CC2)c1 (stereo unspecified) | -85 | 35µM | - | - | ? | -
COc1cc(/C=N/Nc2nc(Nc3ccccc3)nc(N3CCCCC3)n2)ccc1OCC(=O)O | - | ? | - | - | ? | ?
CN(Cc1ccccc1)C(=O)COC(=O)c1ccc(=O)n(Cc2ccccc2)n1 | - | - | - | - | - | .
CCOC(=O)c1nn(-c2ccccc2)c(=O)cc1SC1CCCCC1 | - | ? | - | - | - | -
Cc1cc(=O)[nH]c(N/N=C/C2=C(N3CCOCC3)C(=C\c3ccc(Cl)cc3)/CC2)n1 | - | 16.4µM | - | - | 20.6µM | ?
SMILES | IL1B secr inh | TDP1 cell noCPT | HepG2 viability | TGFb inhibitor | DT40 TDP1 CPT | S-ASM inh
C/C(=N\NC(=O)C1(C)CC1(Br)Br)c1ccc(NC(=O)C2CCC2)cc1 (stereo unspecified) | - | ? | - | ? | 18.4µM | -
COc1cc(NC(=O)Cn2cc(S(=O)(=O)c3ccccc3)c(=O)c3ccccc32)cc(OC)c1 | . | ? | - | - | - | .
CC(=O)Nc1cc2c(cc1[N+](=O)[O-])-c1ccccc1C2=NO | - | - | - | - | ? | -
CCN1CCN(c2cc3c(cc2F)c(=O)c(S(=O)(=O)c2ccccc2)cn3C)CC1 | - | - | - | - | - | -
COC(=O)c1ccc(N2CCN(C(C)=O)CC2)c(NC(=O)c2cccnc2)c1 | - | - | - | - | - | -
Clc1ccc2nc(-c3ccccc3)c(CN3CCOCC3)n2c1 | - | ? | - | - | ? | -
COC(=O)Cc1[nH]nc2c1C(c1cc(OC)c(OC)c(OC)c1)C(C#N)=C(N)O2 (stereo unspecified) | - | - | - | ? | - | -
CC(C)(C)OC(=O)N(CCc1ccccc1)Cc1cccc(OCc2cccc(NC(=O)C3CC3)c2)c1 | ? | ? | - | ? | ? | -
COC(=O)c1sccc1NC(=O)CSCCc1ccccn1 | - | - | - | - | - | -
Cc1cc(-c2nnc(SCC(=O)Nc3c(C)cccc3C)n2N)n[nH]1 | - | - | - | - | - | -
CCN(CC)c1ccc(NS(=O)(=O)c2cc(-c3onc(C)c3C)ccc2OC)c(C)c1 | . | ? | - | - | 23µM | .
Cc1cc(-c2n[nH]c(=S)n2/N=C/c2ccc(Cl)c([N+](=O)[O-])c2)n[nH]1 | - | ? | - | - | ? | -
Cc1c(Br)c([N+](=O)[O-])nn1CC(=O)N(C)Cc1ccccc1 | - | - | - | - | - | -
CCOc1ccc(NC(C)=O)cc1 | - | - | - | - | ? | -
CCc1ccc(NC(=O)Cn2c(=O)n(CCCCC(=O)NCc3ccccc3Cl)c(=O)c3ccccc32)cc1 | . | ? | - | - | ? | .
CS(=O)(=O)N1CCCC(C(=O)Nc2c(F)cccc2F)C1 (stereo unspecified) | - | - | - | - | - | -
COc1ccc(C(=O)NC(=S)Nc2ccc3[nH]c(=O)[nH]c3c2)c(OC)c1 | - | - | - | - | - | -
O=C(NCc1ccccc1Cl)c1cccc(C(F)(F)F)c1 | -80 | - | - | - | - | -
O=C(NCCC(=O)N1CCN(c2cccc(Cl)c2)CC1)c1ccc(Br)cc1 | -54.8 | ? | - | ? | ? | -
C[C@@H](NC(=O)[C@@H]1CCCN1C(=O)[C@@H]1CCCN1C(=O)c1ccccc1)c1ccccc1 | - | - | . | . | - | .
COCCCNC(=O)c1cc2c(=O)n(C)c3ccccc3c2n1C | - | ? | - | - | 18.4µM | -
Cc1ccc(-c2nc(C)sc2CC(=O)OCC(=O)Nc2ccc(F)c(Cl)c2)cc1 | - | - | - | - | - | -
